The supplement of paper PMC3334620
Whole data set: some 33,000 sequences, median “E-score (-0.5 to 0.5)” near -0.016, cut for the highest 2% near 0.31. For the sample, the highest values were picked, then their nearest neighbours and some sequences at random.

What follows are sequences tested against Cst6 (UniProt P40535) (assay: PBM E-score (8-mer binding enrichment) (E-score (-0.5 to 0.5)); higher = stronger / more preferred TF binding). Conditions: protein concentration: 200 nM; construct: GST-DNA-binding domain.
UniProt P40535, sequence (P40535 whole entry, the tested form may be a part): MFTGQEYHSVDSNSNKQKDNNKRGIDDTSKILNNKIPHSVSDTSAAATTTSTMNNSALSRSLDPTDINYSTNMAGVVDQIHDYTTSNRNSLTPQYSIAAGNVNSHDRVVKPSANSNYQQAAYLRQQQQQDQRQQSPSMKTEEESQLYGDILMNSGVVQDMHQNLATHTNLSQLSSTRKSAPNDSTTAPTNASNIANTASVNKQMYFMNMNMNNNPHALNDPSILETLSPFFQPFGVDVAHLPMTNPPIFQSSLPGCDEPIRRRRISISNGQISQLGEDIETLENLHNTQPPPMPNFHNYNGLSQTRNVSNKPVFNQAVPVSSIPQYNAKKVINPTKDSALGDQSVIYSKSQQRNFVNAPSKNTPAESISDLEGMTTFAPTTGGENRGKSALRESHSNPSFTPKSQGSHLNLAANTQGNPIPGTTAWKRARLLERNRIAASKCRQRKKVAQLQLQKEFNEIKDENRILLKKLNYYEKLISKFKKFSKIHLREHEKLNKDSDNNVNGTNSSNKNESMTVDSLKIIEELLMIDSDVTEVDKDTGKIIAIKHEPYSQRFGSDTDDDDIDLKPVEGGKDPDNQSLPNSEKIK
Experimental: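 Universal 'all 10-mer' protein binding microarrays (Agilent AMADID 015681) probed with GST-tagged S. cerevisiae TFs (full-length or DBD) made by in vitro transcription/translation (PURExpress), about 100-200 nM. Bound TF was detected with fluorescent anti-GST. Each ungapped 8-mer (which stands for itself and its reverse complement) is scored by the PBM enrichment score (E-score), a modified Wilcoxon-Mann-Whitney statistic from -0.5 to +0.5, computed with the Universal PBM Analysis Suite. Scale: above 0.35 generally sequence-specific binding.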

Row | Sequence | PBM E-score
1 | CTTGACGC | 0.214
2 | AGGACGCC | -0.147
3 | TGACGTAA | 0.499
4 | CCATGACG | 0.457
5 | CAGTCGCG | -0.25
6 | CATCCAGC | -0.0585
7 | ATGCCGTG | 0.283
8 | TCAGCTGA | 0.152
9 | GGGATGAC | 0.221
10 | AAATTTAT | 0.234
11 | ACGACGAC | -0.0559
12 | ACAAAAAA | 0.311
13 | ATTGGTCG | 0.069
14 | ATCCGCAA | -0.0389
15 | GATAATCA | 0.131
16 | CACCCCGG | -0.19
17 | CAATGGCC | -0.314
18 | ACGCCGTA | 0.349
19 | GGCCTGAA | -0.122
20 | AGTGCGTC | 0.104
21 | ACGTTATC | 0.269
22 | GGACGCAA | 0.0196
23 | CCGTGACG | 0.417
24 | ATTGATTC | 0.178
25 | GTGCCGCA | 0.362

Row | Sequence | PBM E-score
26 | TACGTCTA | 0.188
27 | AAATGATG | 0.332
28 | ATGTCATG | 0.425
29 | CACGTTAA | 0.0603
30 | CGGTCATC | 0.085
31 | ATTATGTG | 0.228
32 | GGCGTCTA | 0.0648
33 | AGGGCAAT | -0.0329
34 | CATCATTA | 0.327
35 | AATGATAA | 0.347
36 | CGAATGAC | 0.348
37 | ACTAATTA | 0.351
38 | CCCAGTAC | -0.202
39 | ATAATATC | 0.219
40 | ACTCCAGT | -0.162
41 | CACGTTAC | 0.143
42 | CGCCTTAC | 0.163
43 | ACTAAGAG | -0.0881
44 | CCATTCTA | -0.0992
45 | CCGATAAA | 0.0173
46 | CACACAAA | 0.165
47 | GGACGACA | 0.0793
48 | AAAATAAC | 0.178
49 | GCCGTGAC | 0.341
50 | CTTACGAA | 0.119

Row | Sequence | PBM E-score
51 | CGTCTATA | -0.0233
52 | AATAAATA | 0.39
53 | GAGGTGAC | 0.407
54 | AAGACGCG | -0.111
55 | CATATCCC | 0.0321
56 | CAAGTGCC | 0.0401
57 | CGCGCGAG | 0.0316
58 | CGTCATCA | 0.487
59 | AAGTCACG | 0.0378
60 | CACAGTGC | -0.024
61 | CCAATAAC | 0.135
62 | ACAATGAG | -0.0976
63 | AATTGCGG | -0.0187
64 | ATCCAATA | 0.222
65 | AGTCGTAT | -0.0183
66 | AAAGGGGC | -0.196
67 | TACACAAA | 0.311
68 | ATTAAAAG | 0.173
69 | CATTTTAC | 0.273
70 | ATTACGCC | 0.254
71 | ACTGTCAT | 0.0752
72 | AACATCAC | 0.295
73 | ATGTCAGC | 0.225
74 | GAGTTGGA | -0.0506
75 | AATGTCAG | -0.00168

Row | Sequence | PBM E-score
76 | ATGCAAAA | 0.22
77 | CGCGCCGA | 0.137
78 | CATACGAA | 0.154
79 | CTCATTGA | -0.0286
80 | CATTCCCG | 0.0388
81 | CACTTACA | 0.173
82 | GATTACGA | 0.364
83 | ACTCGTCT | -0.018
84 | AGGGGCCC | -0.101
85 | GATACCGC | -0.0789
86 | TATCATGA | 0.186
87 | GATAAGAA | 0.291
88 | TAATGACA | 0.347
89 | CCTCAACG | -0.102
90 | TACGTTAA | 0.189
91 | AATGATTA | 0.344
92 | ATGACGGG | 0.258
93 | ATGTGGGG | -0.237
94 | CTTACGTA | 0.466
95 | GCGGTGAC | 0.345
96 | ATGTCAGA | 0.221
97 | ATCACGTA | 0.344
98 | ACATGACG | 0.435
99 | CCTTTTCG | 0.021
100 | CTCACGTA | -0.00865

Row | Sequence | PBM E-score
101 | CTTTGGGC | -0.163
102 | ATCTATCA | 0.128
103 | GCGATGCA | -0.255
104 | GGCAGGAA | -0.21
105 | AACGTAGC | 0.0195
106 | GTCACCGA | 0.426
107 | ACATCACC | 0.417
108 | AGGTATTC | 0.0784
109 | TCACGTCA | 0.49
110 | AAACGTCT | 0.14
111 | GGGTCAGA | -0.219
112 | AAATTACT | 0.222
113 | CAGCAGTC | -0.258
114 | TCGCGTAA | 0.314
115 | ATTGGCCC | -0.36
116 | CGTGACCA | -0.0809
117 | AATTATCC | 0.188
118 | CAATTACA | 0.223
119 | GACGTAAC | 0.46
120 | CGACGCCA | 0.00886
121 | ATCAATGA | 0.35
122 | CAGCCTTA | -0.254
123 | ATGAGGTA | 0.312
124 | CTGATGGA | -0.0729
125 | CGACGGCA | -0.00873

Row | Sequence | PBM E-score
126 | CAATGACC | 0.148
127 | CGACACAC | 0.0466
128 | AAGCGATG | -0.134
129 | CAAACCTG | 0.0584
130 | AGCGCCGC | 0.309
131 | ACCTCCGT | -0.0629
132 | AGTCTCCC | -0.308
133 | AAGTACCC | -0.275
134 | GGATCTAA | -0.0815
135 | CATAATAG | 0.202
136 | AGCTGTGA | 0.135
137 | CTCACGGC | 0.105
138 | ATTGCTCC | -0.0682
139 | GCGCAGCC | -0.38
140 | CCGATTTC | -0.121
141 | GGAGCAGA | -0.114
142 | AGCCGACC | -0.292
143 | GAGACGAA | -0.099
144 | CCGTAAGG | -0.113
145 | CCGCGTCC | 0.099
146 | ACAGGGTC | -0.231
147 | ATGTTGAA | 0.104
148 | ATGACACG | 0.256
149 | GCGTATTA | 0.0768
150 | ACAAGGCG | 0.223

Row | Sequence | PBM E-score
151 | CTGCTAAG | -0.279
152 | TACCGTCA | 0.345
153 | ATTACCTG | 0.14
154 | AATGTAAG | 0.192
155 | GATTACAC | 0.171
156 | ATGTAAGA | 0.339
157 | TCTGGCCA | -0.0762
158 | ACAAGATA | 0.0758
159 | AGTTGCTG | -0.0492
160 | ATATTTAC | 0.175
161 | GCGGGGTA | -0.201
162 | TCGCTCAA | -0.091
163 | GAATGTGC | 0.07
164 | CAATGAAG | 0.0658
165 | CAAACTAG | -0.195
166 | ATGTCGCA | -0.0497
167 | ATAGCTGA | -0.204
168 | ATCTGGGA | -0.197
169 | CAATTGTC | 0.0392
170 | CTCCGCAC | -0.0765
171 | CCTCATGC | -0.15
172 | AATATAAG | 0.352
173 | CCGGGCGC | -0.213
174 | AAGAACAC | 0.167
175 | AATTATGG | 0.0357
